# Reference: the antibiotic and cytotoxicity screens of Wong et al. (2023)
# The whole screen tested about 39,000 compounds, of which about 1,500 (3.8%) were called active. What follows is part of a selection rich in actives, with near analogues and random picks from the rest.
# System: HSkMC (human skeletal muscle cells)
# Assay: cytotoxicity call (relative viability < 0.9)
# Details: 10 µM
row,Structure (SMILES),cytotoxicity call
1,C[C@H]1CN([C@@H](C)CO)C(=O)c2cccc(NC(=O)Nc3ccc(F)cc3)c2O[C@@H]1CN(C)Cc1ccc(C(F)(F)F)cc1,active
2,CC(C)(C)c1ccc(C(O)CCCN2CCC(C(O)(c3ccccc3)c3ccccc3)CC2)cc1 (configuration not stated),active
3,C[C@H]1CN([C@@H](C)CO)C(=O)c2cccc(NC(=O)Nc3ccc4c(c3)OCO4)c2O[C@H]1CN(C)S(C)(=O)=O,inactive
4,C[C@H]1CN([C@@H](C)CO)C(=O)c2cc(NC(=O)Nc3ccc(C(F)(F)F)cc3)ccc2O[C@H]1CN(C)C(=O)Nc1ccc2c(c1)OCO2,inactive
5,C[C@@H]1CN([C@@H](C)CO)C(=O)Cc2cc(NC(=O)Nc3ccc4c(c3)OCO4)ccc2O[C@H]1CN(C)Cc1ccc(-c2ccccc2)cc1,inactive
6,Cc1c(-c2ccc(C(N)=O)c3[nH]c4cc(C(C)(C)O)ccc4c23)cccc1-n1cnc2ccccc2c1=O,active
7,C[C@H](CO)N1C[C@H](C)[C@@H](CN(C)CC2CC2)OCCCC[C@H](C)Oc2ccc(NC(=O)Nc3ccc(C(F)(F)F)cc3)cc2C1=O,inactive
8,COc1ccc(S(=O)(=O)Nc2ccc3c(c2)C(=O)N([C@H](C)CO)C[C@@H](C)[C@H](CN(C)S(=O)(=O)c2ccc(F)cc2)O3)cc1,inactive
9,O=C(c1ccccc1Cl)c1cccnc1-c1nnn(Cc2cc(C(F)(F)F)cc(C(F)(F)F)c2)c1-c1ccncc1,active
10,Cc1[nH]c(/C=C2\C(=O)Nc3ccc(S(=O)(=O)Cc4c(Cl)cccc4Cl)cc32)c(C)c1C(=O)N1CCC[C@@H]1CN1CCCC1,active
11,CC(=O)N1Cc2cc(C(=O)NCc3cccc(F)c3)nc(-c3cccc(C4=CCCCC4)c3)c2[C@H]1CCO,active
12,C[C@@H]1CN([C@H](C)CO)C(=O)c2cccc(NC(=O)Nc3cccc4ccccc34)c2O[C@@H]1CN(C)C(=O)NC1CCCCC1,inactive
13,COc1ccc(S(=O)(=O)Nc2ccc3c(c2)C(=O)N([C@@H](C)CO)C[C@H](C)[C@@H](CN(C)Cc2ccc(C(F)(F)F)cc2)OCCCC[C@H](C)O3)cc1,inactive
14,C[C@H](CO)N1C[C@H](C)[C@H](CN(C)C(=O)Nc2ccc(C(F)(F)F)cc2)Oc2ccc(NC(=O)Nc3ccc(F)cc3)cc2C1=O,active
15,C[C@@H]1CCCCO[C@H](CN(C)C(=O)Cc2ccccc2)[C@@H](C)CN([C@H](C)CO)C(=O)c2cc(NC(=O)Nc3ccc(C(F)(F)F)cc3)ccc2O1,inactive
16,COc1ccc(S(=O)(=O)Nc2ccc3c(c2)CC(=O)N([C@H](C)CO)C[C@@H](C)[C@@H](CN(C)S(=O)(=O)c2ccc(OC)cc2)O3)cc1,inactive
17,C[C@@H]1CN([C@@H](C)CO)C(=O)c2cc(NC(=O)Nc3ccc(F)cc3)ccc2O[C@@H](C)CCCCO[C@@H]1CN(C)C(=O)C1CCCCC1,inactive
18,C=C(CO)C(=O)O[C@H]1C[C@@]2(C)OC(=O)/C(=C/C)[C@]2(O)CC[C@@]2(C)CC(=O)[C@]1(C(=C)C(=O)OC)O2,inactive
19,C[C@@H]1CCCCO[C@H](CN(C)C(=O)Nc2cccc3ccccc23)[C@@H](C)CN([C@H](C)CO)C(=O)c2cc(NC(=O)C3CCCCC3)ccc2O1,inactive
20,Cc1noc(C)c1NC(=O)N(C)C[C@H]1OCCCC[C@H](C)Oc2ccc(NS(=O)(=O)c3ccc(F)cc3)cc2C(=O)N([C@@H](C)CO)C[C@H]1C,inactive
21,Cc1ccc(S(=O)(=O)Nc2ccc3c(c2)C(=O)N([C@H](C)CO)C[C@@H](C)[C@H](CN(C)Cc2ccc(C(F)(F)F)cc2)O3)cc1,active
22,CC(C)c1c(O)ccc2c1CC[C@H]1C(C)(C)CCC[C@]21C,active
23,CCS(=O)(=O)Nc1ccc2c(c1)C(=O)N(C)[C@@H]1CC[C@H](CC(=O)N[C@H]3CCN(Cc4ccccc4)C3)O[C@H]1CO2,inactive

row,Structure (SMILES),cytotoxicity call
1,C=c1[nH]/c(=C\c2ccc(F)cc2)c(=O)o1,inactive
2,O=C1OC(c2cc(I)c(O)c(I)c2)(c2cc(I)c(O)c(I)c2)c2ccccc21,inactive
3,Cc1ccc(S[C@]2(C(=O)NC(C)C)CC(=O)N(C3CCCCC3)[C@@H]2c2ccc(CO)cc2I)cc1,inactive
4,C[C@H](CO)N1C[C@H](C)[C@@H](CN(C)C)OCCCC[C@H](C)Oc2ccc(NC(=O)Nc3cccc4ccccc34)cc2C1=O,inactive
5,C[C@@H]1CN([C@@H](C)CO)C(=O)c2cc(NC(=O)NC3CCCCC3)ccc2O[C@@H](C)CCCCO[C@H]1CN(C)C(=O)Cc1ccccc1,inactive
6,C[C@H]1CN([C@@H](C)CO)C(=O)Cc2cc(NC(=O)C3CCCCC3)ccc2O[C@@H]1CN(C)Cc1ccc(Cl)c(Cl)c1,inactive
7,Cc1ccsc1[C@@H](O)CN,inactive
8,C[C@H](CO)N1C[C@H](C)[C@@H](CN(C)S(=O)(=O)c2ccc(Cl)cc2)Oc2c(NC(=O)Nc3ccc(C(F)(F)F)cc3)cccc2C1=O,inactive
9,C[C@H]1CCCCO[C@H](CN(C)Cc2ccc(C(F)(F)F)cc2)[C@@H](C)CN([C@@H](C)CO)C(=O)c2cc(NC(=O)Nc3ccc(F)cc3)ccc2O1,inactive
10,COc1ccc(CN(C)C[C@@H]2OCCCC[C@@H](C)Oc3ccc(NC(=O)c4ccccc4)cc3C(=O)N([C@H](C)CO)C[C@@H]2C)cc1,inactive
11,CC(=O)N1CCc2nc(N)sc2C1,inactive
12,C[C@@H]1CCCCO[C@@H](CN(C)C(=O)Nc2cccc3ccccc23)[C@@H](C)CN([C@@H](C)CO)C(=O)c2cc(NC(=O)C3CCCCC3)ccc2O1,active
13,CO[C@H](CN(C)S(=O)(=O)c1ccc(C)cc1)[C@H](C)CN([C@@H](C)CO)S(=O)(=O)c1cccc(Cl)c1,inactive
14,CC(=O)N(C)C[C@@H]1Oc2ncc(C#C[C@@H](C)O)cc2C(=O)N([C@H](C)CO)C[C@@H]1C,inactive
15,C[C@H](CO)N1C[C@H](C)[C@@H](CN(C)S(=O)(=O)c2ccc(Cl)cc2)OCc2cn(nn2)CCCC1=O,inactive
16,C[C@H]1CN([C@@H](C)CO)C(=O)Cc2cc(NC(=O)Nc3ccc4c(c3)OCO4)ccc2O[C@@H]1CN(C)Cc1ccc(C(F)(F)F)cc1,inactive
17,C[C@@H]1CN([C@@H](C)CO)C(=O)c2cc(NC(=O)Nc3ccc(F)cc3)ccc2O[C@@H](C)CCCCO[C@H]1CN(C)CC1CCCCC1,inactive
18,CCCN(C)C[C@H]1OCCCC[C@@H](C)Oc2ccc(NC(=O)Nc3ccc(F)cc3)cc2C(=O)N([C@@H](C)CO)C[C@H]1C,inactive
19,C[C@@H]1CN([C@H](C)CO)S(=O)(=O)c2ccc(C#CC3CC3)cc2O[C@H]1CN(C)Cc1ccc(F)cc1,active
20,Cc1ccc(S(=O)(=O)Nc2ccc3c(c2)CC(=O)N([C@H](C)CO)C[C@@H](C)[C@@H](CN(C)Cc2ccc(Oc4ccccc4)cc2)O3)cc1,inactive
21,CC(=O)/C(C)=N/O,inactive
22,NC(=O)CC(N)=S,inactive
23,C[C@H](CO)N1C[C@H](C)[C@@H](CN(C)S(C)(=O)=O)Oc2ccc(NS(=O)(=O)c3cccs3)cc2CC1=O,inactive

row,Structure (SMILES),cytotoxicity call
1,NCc1cccc(-c2ccccc2)c1,inactive
2,NCc1nncn1-c1ccc(F)cc1,inactive
3,O=C(C[C@H]1C[C@@H]2c3cc(NC(=O)NC4CCCC4)ccc3O[C@@H]2[C@H](CO)O1)NCc1ccc(-c2ccccc2)cc1,inactive
4,C[C@@H]1CN([C@H](C)CO)C(=O)c2cccc(NS(C)(=O)=O)c2O[C@@H]1CN(C)Cc1ccc(C(=O)O)cc1,inactive
5,C[C@H](CO)N1C[C@H](C)[C@H](CN(C)Cc2cccc(C(F)(F)F)c2)OCc2ccccc2-c2c(n(C)c3ccccc23)C1=O,active
6,C[C@@H]1CCCCO[C@@H](CN(C)C(=O)Nc2ccccc2)[C@H](C)CN([C@H](C)CO)C(=O)c2cc(NC(=O)Cc3ccccc3)ccc2O1,inactive
7,C[C@@H]1CN([C@H](C)CO)C(=O)Cc2cc(NS(=O)(=O)c3ccc(F)cc3)ccc2O[C@@H]1CN(C)Cc1ccc(Cl)c(Cl)c1,active
8,O=C1c2c(O)ccc(O)c2C(=O)c2c(NCCNCCO)ccc(NCCNCCO)c21,active
9,O=C(C[C@@H]1C[C@H]2c3cc(NC(=O)Nc4ccc(C(F)(F)F)cc4)ccc3O[C@H]2[C@H](CO)O1)NCCc1ccccc1,active
10,C[C@@H]1CCCCO[C@@H](CN(C)C(=O)Nc2ccc(C(F)(F)F)cc2)[C@@H](C)CN([C@H](C)CO)C(=O)c2cc(NS(=O)(=O)c3ccc(Cl)cc3)ccc2O1,inactive
11,COc1cccc(-c2ccc3c(c2)O[C@@H](CN(C)C(=O)C2CCOCC2)[C@@H](C)CN([C@@H](C)CO)S3(=O)=O)c1,inactive
12,O=C(Cn1cc(COc2ccc3ccccc3c2)nn1)NS(=O)(=O)c1ccccc1OC(F)(F)F,inactive
13,C[C@H]1CN([C@@H](C)CO)C(=O)c2cc(NS(=O)(=O)c3ccc(F)cc3)ccc2O[C@@H]1CN(C)Cc1ccc(Oc2ccccc2)cc1,inactive
14,C[C@@H]1CN([C@H](C)CO)C(=O)c2cc(NC(=O)Nc3cccc4ccccc34)ccc2O[C@H]1CN(C)Cc1ccc(-c2ccccc2)cc1,inactive
15,Cc1ccc(F)cc1NC(=O)[C@@H](C)N,inactive
16,CC(C)NC(=O)N[C@H]1C=C[C@@H](CC(=O)NCCN2CCCC2)O[C@H]1CO,inactive
17,C[C@@H]1CN([C@@H](C)CO)C(=O)c2cc(NC(=O)c3ccccc3)ccc2O[C@@H](C)CCCCO[C@@H]1CN(C)S(=O)(=O)c1ccc(F)cc1,inactive
18,Cc1noc(C)c1NC(=O)Nc1ccc2c(c1)CC(=O)N([C@@H](C)CO)C[C@@H](C)[C@H](CN(C)Cc1ccc(C(=O)Nc3ccccc3N)cc1)O2,inactive
19,COC(=O)CCC(C)C1CCC2C3C(O)CC4CC(O)CCC4(C)C3CC(O)C12C (configuration not stated),inactive
20,C[C@@H]1CN([C@H](C)CO)C(=O)c2cc(NC(=O)Nc3ccccc3)ccc2O[C@H]1CN(C)Cc1ccc(Cl)c(Cl)c1,inactive
21,C[C@H](CO)N1C[C@H](C)[C@H](CN(C)Cc2ccc(-c3ccccc3)cc2)Oc2ccc(NS(=O)(=O)c3ccc(Cl)cc3)cc2C1=O,active
